Compound activity: PubChem, several laboratories
This is a sample that favours compounds with a hit; in the whole collection about 4.3% have one here.
Bead autofluor – counter-screen for toxin protease inhibitors: compound fluorescence; compound autofluorescence counterscreen, microsphere flow cytometry; hits give high values; AID 624483; 360,000 tested, 3.1% active; fluorescence intensity (concentration not given with the values); in the data active = fluorescence intensity above about 16000; inconclusive = no clear call, values can overlap the other calls
BoNT-A LC inh2 – BoNT/A light chain protease inhibitors, primary screen, biochemical, flow cytometry, MLPCN library. inhibition, % at 10 µM. multiplex microsphere protease substrate cleavage. Botulinum neurotoxin type A light chain protease (Clostridium botulinum A str. ATCC 3502). 360,000 tested, 0.17% active
BoNT-F LC inh – BoNT/F light chain protease inhibitors, primary screen, biochemical, flow cytometry, MLPCN library. Botulinum neurotoxin type F light chain protease (Clostridium botulinum). Multiplex microsphere protease cleavage assay. inhibition, % at 10 µM. 360,000 tested, 0.22% active; in the data active = inhibition above about 35%, passing the limit was not always enough; inconclusive = no clear call, values can overlap the other calls
PfHsp40 rescue – rescue of yeast from PfHsp40 toxicity, primary screen, S. cerevisiae, ATP luminescence; 340,000 tested, 0.68% active; growth rescue, % at 12.5 µM; S. cerevisiae expressing PfHsp40, growth rescue; in the data active = growth rescue above about 28%, passing the limit was not always enough; inconclusive = no clear call, values can overlap the other calls;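 also: yeast W303a lacking pdr1 and pdr3 grown in galactose medium; growth measured after three days at 30 °C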
Anthrax LF inh2 – Bacillus anthracis LF protease inhibitors, primary screen, biochemical, multiplex microsphere, MLPCN library. Lethal factor (Bacillus anthracis), P15917. multiplex microsphere protease cleavage assay. inhibition, % at 10 µM. 360,000 tested, 0.12% active. AID 588501, 2011
MazF activator – activators of E. coli MazEF toxin-antitoxin RNase, primary screen, biochemical, fluorescence, uHTS | FAM/BHQ RNA-DNA oligo cleavage fluorescence, 5 h | activation, % at 20 µM | 350,000 tested, 0.32% active | Endoribonuclease toxin MazF (Escherichia coli (strain K12)), P0AE70; in the data active = activation above about 50%
Target sequence (P0AE70 whole entry, looked up): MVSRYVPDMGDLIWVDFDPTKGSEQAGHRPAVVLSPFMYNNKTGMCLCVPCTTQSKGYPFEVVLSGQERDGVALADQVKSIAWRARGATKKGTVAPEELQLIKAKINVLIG
A number is an active result; ! = a repeat was not active. Rule as the data show it, unless noted: active = inhibition above about 30%; inconclusive = no clear call, values can overlap the other calls; inactive = below that.

Screening C#CCOCCOCCOCCNc1nc(N2CCN(C(=O)CCCCCCCCCCNC(=O)[C@@H](CCSC)n3cc(CCO)nn3)CC2)nc(N2CCN(C(=O)CCCCCCCCCCNC(=O)[C@H](CCC(=O)O)n3cc(CCCCCN)nn3)CC2)n1 returned Bead autofluor inactive, BoNT-A LC inh2 inactive, BoNT-F LC inh inactive, PfHsp40 rescue inactive, Anthrax LF inh2 inactive and MazF activator inactive.
Screening CCOc1ccc(S(=O)(=O)N2CCCC(C(=O)Nc3cccc(C)c3)C2)cc1 (stereo unspecified) returned Bead autofluor inactive, BoNT-A LC inh2 inactive, BoNT-F LC inh inactive, PfHsp40 rescue inactive, Anthrax LF inh2 inactive and MazF activator inactive.
Cc1nnc(SCC(=O)Nc2ccc3c(c2)OCCO3)s1 was read as Bead autofluor 21759, BoNT-A LC inh2 inactive, BoNT-F LC inh inactive, PfHsp40 rescue inactive, Anthrax LF inh2 inactive and MazF activator inactive.
`Nc1ccc(S(=O)(=O)N2CCCC2C(=O)O)cc1` (stereo unspecified) gave Bead autofluor inactive, BoNT-A LC inh2 inactive, BoNT-F LC inh inactive, PfHsp40 rescue inactive, Anthrax LF inh2 inactive and MazF activator inactive.
`CCOC(=O)C1=CN(Cc2cccc(F)c2)S(=O)(=O)N(CC)C1c1ccc2ccccc2c1` (stereo unspecified) gave Bead autofluor inactive, BoNT-A LC inh2 inactive, BoNT-F LC inh inactive, PfHsp40 rescue inactive, Anthrax LF inh2 inactive and MazF activator inactive.
O=Cc1ccc(-c2ccc(F)cc2)o1 was read as Bead autofluor inactive, BoNT-A LC inh2 inactive, BoNT-F LC inh inactive, PfHsp40 rescue inactive, Anthrax LF inh2 inactive and MazF activator inactive.
Screening CCN1C(=O)/C(=C\N2CCCCCC2)SC1=S returned Bead autofluor inactive, BoNT-A LC inh2 inactive, BoNT-F LC inh inactive, PfHsp40 rescue inactive, Anthrax LF inh2 inactive and MazF activator inactive.
For CCOCCCNS(=O)(=O)c1ccc2c(c1)oc(=O)n2CC(=O)OCC the results were Bead autofluor 23318, BoNT-A LC inh2 inactive, BoNT-F LC inh inactive, PfHsp40 rescue inactive, Anthrax LF inh2 inactive and MazF activator inactive.
COc1ccc(-c2ccnc3nc(-n4cccc4)nn23)cc1 was read as Bead autofluor 20861, BoNT-A LC inh2 inactive, BoNT-F LC inh inactive, PfHsp40 rescue inactive, Anthrax LF inh2 inactive and MazF activator inactive.
O=C1C2C3C=CC(C3)C2C(=O)N1CNc1ccccn1 (stereo unspecified) was read as Bead autofluor inactive, BoNT-A LC inh2 inactive, BoNT-F LC inh inactive, PfHsp40 rescue 44, Anthrax LF inh2 inactive and MazF activator inactive.
For Cc1ccc(C(=O)N2CCc3ccccc3C2)cc1S(=O)(=O)N1CCOCC1 the results were Bead autofluor inactive, BoNT-A LC inh2 inactive, BoNT-F LC inh inactive, PfHsp40 rescue inactive, Anthrax LF inh2 inactive and MazF activator inactive.
`COc1ccc(C/C(C)=N/NC(=O)C2COc3ccccc3O2)cc1` (stereo unspecified) gave Bead autofluor inactive, BoNT-A LC inh2 inactive, BoNT-F LC inh inactive, PfHsp40 rescue inactive, Anthrax LF inh2 inactive and MazF activator inactive.
For COc1ccc(NC(=O)C2CC(c3ccc(OC)c(OC)c3)=NO2)cc1OC (stereo unspecified) the results were Bead autofluor inactive, BoNT-A LC inh2 inactive, BoNT-F LC inh inactive, PfHsp40 rescue inactive, Anthrax LF inh2 inactive and MazF activator inactive.
For Cc1cc(NC(=O)Cn2nnc3sc4c(c3c2=O)CCCC4)no1 the results were Bead autofluor 17027, BoNT-A LC inh2 inactive, BoNT-F LC inh inactive, PfHsp40 rescue inactive, Anthrax LF inh2 inactive and MazF activator inactive.
`Cc1cccc(CN2CCN(C3CN(Cc4cn(Cc5ccccc5)nn4)S(=O)(=O)C3)CC2)c1` (stereo unspecified) gave Bead autofluor inactive, BoNT-A LC inh2 inactive, BoNT-F LC inh inactive and Anthrax LF inh2 inactive.
O=C(c1ccc2c(=O)n3c(nc2c1)CCCCC3)N1CCN(C(c2ccccc2)c2ccccc2)CC1 was read as Bead autofluor 23040, BoNT-A LC inh2 inactive, BoNT-F LC inh inactive, PfHsp40 rescue inactive, Anthrax LF inh2 inactive and MazF activator inactive.
O=C(C1COc2ccccc2O1)N1CCN(c2ccc([N+](=O)[O-])cc2)CC1 (stereo unspecified) was read as PfHsp40 rescue inactive and MazF activator inactive.
`COc1cc(C)nc(Oc2ccc(OCc3ccccc3)nn2)n1` gave Bead autofluor inactive, BoNT-A LC inh2 inactive, BoNT-F LC inh inactive, PfHsp40 rescue inactive, Anthrax LF inh2 inactive and MazF activator inactive.
COc1cc(NS(=O)(=O)c2ccc(NC(=O)Cc3ccccc3)cc2)nc(OC)n1 was read as Bead autofluor inactive, BoNT-A LC inh2 inactive, BoNT-F LC inh inactive, PfHsp40 rescue inactive, Anthrax LF inh2 inactive and MazF activator inactive.
For CC1CCN(C(=O)CN2C(=O)C(C)(C)Oc3ccc(C(=O)NC(C)C)cc32)CC1 the results were Bead autofluor inactive, BoNT-A LC inh2 inactive, BoNT-F LC inh inactive, PfHsp40 rescue inactive, Anthrax LF inh2 inactive and MazF activator inactive.
`Cc1ccc(S(=O)c2ccc(C)cc2)cc1` gave Bead autofluor 20056, BoNT-A LC inh2 inconclusive, BoNT-F LC inh inactive, PfHsp40 rescue inactive, Anthrax LF inh2 inactive and MazF activator inactive.
Screening CC(=O)Nc1cccc(OCc2ccc(F)cc2)c1 returned Bead autofluor inactive, BoNT-A LC inh2 inactive, BoNT-F LC inh inactive, PfHsp40 rescue 70, Anthrax LF inh2 inactive and MazF activator inactive.
`CC(C)C(NC(=O)c1cccs1)C(=O)NC1=NCCS1` (stereo unspecified) gave Bead autofluor 21605, BoNT-A LC inh2 inconclusive, BoNT-F LC inh inactive, PfHsp40 rescue inactive, Anthrax LF inh2 inactive and MazF activator inactive.
`O=C1OC(c2cc(Br)c(O)c(Br)c2)c2ccccc21` (stereo unspecified) gave Bead autofluor inactive, BoNT-A LC inh2 inactive, BoNT-F LC inh inactive, PfHsp40 rescue inactive, Anthrax LF inh2 inactive and MazF activator inactive.
For Cc1ccc(C)c(C(O)c2ncc(-c3ccc(C(F)(F)F)cc3)[nH]2)c1 (stereo unspecified) the results were Bead autofluor inactive, BoNT-A LC inh2 inactive, BoNT-F LC inh inactive and Anthrax LF inh2 inactive.
Screening COC(=O)c1nnn(-c2ccccc2)c1N returned Bead autofluor inactive, BoNT-A LC inh2 inactive, BoNT-F LC inh inactive, PfHsp40 rescue inactive, Anthrax LF inh2 inactive and MazF activator inactive.
For O=C(NCC(=O)N1CCOCC1)c1ccc(Cl)cc1 the results were Bead autofluor inactive, BoNT-A LC inh2 inactive, BoNT-F LC inh inactive, PfHsp40 rescue inactive, Anthrax LF inh2 inactive and MazF activator inactive.
Screening O=C(CSc1nnc(-c2cnccn2)n1Cc1ccco1)c1ccc(Cl)cc1 returned Bead autofluor inactive, BoNT-A LC inh2 inactive, BoNT-F LC inh inactive, PfHsp40 rescue inactive, Anthrax LF inh2 inactive and MazF activator inactive.
